# From the supplement of paper PMC6555819
# What was measured:
# Experiment in all cases: PBM binding z-score (relative to random genomic background probes); higher = stronger binding; sequences stand for … in GC…GCGATTGACAGCGTAGAATGAAGG
# [1] = tested on: FXR:RXRa (NR concentration 270 nM, RXRa partner concentration 90 nM)
# Outline: (§1)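 For binding z-scores, the reference was random background probes on custom Agilent 4×180K protein-binding microarrays. These arrays were incubated 1 h with ligand-free nuclear receptor dimers in PBS pH 7.4, 2% milk, 0.02% Triton X-100, 1 mM DTT, 0.2 mg/mL BSA and 0.4 mg/ml salmon testes DNA. Fluorescence was scanned after antibody detection of each partner (one per run) and regression-normalized.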
# [2] = tested on: LXRa:RXRa (NR concentration 270 nM, RXRa partner concentration 90 nM)
# Outline: as §1
# [3] = tested on: LXRa homodimer (NR concentration 270 nM)
# Outline: as §1
# [4] = tested on: LXRb:RXRa (NR concentration 270 nM, RXRa partner concentration 90 nM)
# Outline: as §1
# [5] = tested on: LXRb homodimer (NR concentration 270 nM)
# Outline: as §1
# [6] = tested on: PPARa:RXRa (NR concentration 270 nM, RXRa partner concentration 90 nM)
# Outline: as §1
# [7] = tested on: PPARg:RXRa (NR concentration 180 nM, RXRa partner concentration 90 nM)
# Outline: as §1
# [8] = tested on: PPARg:RXRa 270nM:90nM, anti-RXR (NR concentration 270 nM, RXRa partner concentration 90 nM)
# Outline: as §1
# [9] = tested on: PPARg:RXRa 30nM:10nM, anti-RXR (NR concentration 30 nM, RXRa partner concentration 10 nM)
# Outline: as §1
# [10] = tested on: PPARg:RXRa 90nM:30nM, anti-RXR (NR concentration 90 nM, RXRa partner concentration 30 nM)
# Outline: as §1
# [11] = tested on: PPARg:RXRa DBDmut IVT, anti-RXR (DBD mutation: RXRa K156A/R161A, NR concentration 270 nM, RXRa partner concentration 90 nM)
# Outline: as §1
# [12] = tested on: PPARg:RXRa IVT, anti-PPARg (NR concentration 270 nM, RXRa partner concentration 90 nM)
# Outline: as §1
# [13] = tested on: PPARg DBDmut:RXRa IVT, anti-PPARg (DBD mutation: PPARg1 K132A/R137A, NR concentration 270 nM, RXRa partner concentration 90 nM)
# Outline: as §1
# [14] = tested on: PPARg DBDmut IVT, anti-PPARg (DBD mutation: PPARg1 K132A/R137A, NR concentration 270 nM)
# Outline: as §1
# [15] = tested on: PPARg homodimer (NR concentration 180 nM)
# Outline: as §1
# [16] = tested on: PXR homodimer (NR concentration 270 nM)
# Outline: as §1
# [17] = tested on: RARa:RXR (NR concentration 270 nM, RXRa partner concentration 90 nM)
# Outline: as §1
# [18] = tested on: RARa homodimer (NR concentration 270 nM)
# Outline: as §1
# [19] = tested on: RARb:RXRa (NR concentration 270 nM, RXRa partner concentration 90 nM)
# Outline: as §1
# [20] = tested on: PXR:RXRa (NR concentration 270 nM, RXRa partner concentration 90 nM)
# Outline: as §1
Sequence,PBM binding z-score [1],PBM binding z-score [2],PBM binding z-score [3],PBM binding z-score [4],PBM binding z-score [5],PBM binding z-score [6],PBM binding z-score [7],PBM binding z-score [8],PBM binding z-score [9],PBM binding z-score [10],PBM binding z-score [11],PBM binding z-score [12],PBM binding z-score [13],PBM binding z-score [14],PBM binding z-score [15],PBM binding z-score [16],PBM binding z-score [17],PBM binding z-score [18],PBM binding z-score [19],PBM binding z-score [20]
CGTCCAAGGTCAGAGAGGTCACTGAATGCCGAGT,6.61,5.79,4.5,5.36,0.485,5.61,4.58,5.36,1.92,4.08,3.27,4.05,0.000167,0.0701,3.8,13.1,6.81,1.13,5.37,–
CGAACTAGGTTAAAGGACAGTGAAAGGCGACGTA,-0.0523,0.122,-0.254,0.129,-0.736,3.82,7.8,7.53,7.49,8.79,6.46,6.45,–,0.461,1.11,-0.159,0.0562,-0.221,1.72,-0.281
CGAACTAGGTCAAAGGACAGTGATAGGCGACGTA,3.8,2.62,0.0431,1.64,-0.0452,5.27,10.2,8.27,8.49,9.35,8.07,8.07,–,0.359,1.45,-0.148,2.05,0.153,3.95,1.14
ATATGTAGGTTAGGCTCATTCAGAAAGTAGGGAA,-0.281,-0.0164,-0.0399,0.129,0.223,2.21,2.96,2.43,0.952,1.84,6.49,5.75,–,1.4,0.501,0.16,-0.184,0.657,0.339,-0.124
CGAACTAGGCCAAAGGACAGTGAAAGGCGACGTA,-0.669,-0.893,-0.542,-0.756,-1.2,2.97,6.79,6.81,5.3,7.2,5.96,5.66,–,-0.194,0.351,-0.424,-0.24,-0.451,1.33,-0.549
ATATGTAGGTTAGGGTCATTGAGAAAGTAGGGAA,4.91,4.11,1.17,4.32,2.74,5.89,7.58,6.31,4.39,5.93,6.25,6.47,–,1.4,2.67,1.72,4.69,2.38,3.59,4.2
CGAACTAGATCACCAGGACAGTGAAGAGGTTGGA,-0.196,-0.468,-0.072,-0.702,-0.495,-0.082,0.66,-0.0755,-0.0214,-0.286,3.19,1.58,–,-0.163,0.192,-0.0713,-0.108,-0.196,-0.0219,-0.455
ATATGTAGGTTAGGGTCCTTCAGAAAGTAGGGAA,0.884,0.754,0.168,1.21,0.702,3.14,4.35,3.79,1.56,2.95,6.21,6.11,–,1.93,1.37,0.477,0.72,0.953,1.03,0.573
ATATGTAGGCTAGGGTCATTCAGAAAGTAGGGAA,3.72,3.09,0.43,3.94,0.611,5.08,5.38,4.76,3.09,4.24,4.03,4.85,–,0.962,1.74,1.05,4.04,1.2,3,3.55
CGAACTAGGTCAACAGGACAGTGAAGAGGTTGGA,3.71,2.37,0.16,1.55,-0.34,4.7,7.52,6.53,4.22,6.18,8.18,8.23,–,0.713,1.93,0.261,2.27,0.467,4.23,1.28
CGAACTAGGTCACCAGCACAGTGAAGAGGTTGGA,4.03,2.42,0.171,1.53,-0.224,5.12,8.39,7.01,4.62,6.53,8.34,8.76,–,0.181,1.79,0.0792,2.39,0.262,4.11,1.41
ATATGTAGGTTAGGGTCGTTCAGAAAGTAGGGAA,2.59,2.54,0.724,3.09,1.65,4.31,5.88,4.99,2.44,4.12,6.06,6.47,–,2.98,2.38,1.67,2.37,1.51,1.92,2.11
CGAACTAGGTCACCAGGATAGTGAAGAGGTTGGA,4.03,2.47,0.115,1.87,-0.103,5.37,8.87,6.98,4.74,6.8,8.36,8.68,–,2.4,2.57,-0.0879,2.59,0.146,4.2,1.4
CGAACTAGGTCACCAGGACAGTGATGAGGTTGGA,3.92,2.37,0.0863,1.49,-0.567,4.96,8.57,6.62,4.75,6.58,7.98,8.61,–,0.614,2.34,0.423,2.69,0.546,4.16,1.5
ATATGTAGGTGAGGGTCATTCAGAAAGTAGGGAA,3.06,2.59,1.02,3.43,1.43,5.07,7.86,6.55,4.94,6.5,7.49,7.69,–,2.2,2.51,1.81,3.81,2,2.97,3.02
ATATGTAGGTTAAGGTCATTCAGAAAGTAGGGAA,5.54,5.3,3.85,4.59,1.75,5.54,8.49,6.99,5.28,7.39,7.09,7.46,–,2.29,3.37,3.21,4.73,2.27,4.35,4.99
CGAACTAGGTCAAAGTACAGTGAAAGGCGACGTA,4.69,3.09,0.303,2.45,0.12,5.46,9.58,7.61,7.01,8.33,7.91,8.47,–,3.06,1.65,-0.31,2.5,-0.202,3.84,1.58
CGTACTAGGTCAAAGGACAGTGAAAGGCGACGTA,3.86,2.77,0.17,1.89,-0.0877,4.83,9.74,7.95,8.11,9.06,7.43,8,–,1.47,2.5,0.0831,2.27,0.22,3.85,1.14
CCAACTAGGTCACCAGGACAGTGAAGAGGTTGGA,4.24,2.6,0.434,1.91,0.121,4.66,8.3,6.53,3.83,6.09,7.98,8.26,–,1.95,2.72,0.124,2.69,1.44,4.36,1.52
CGAGCTAGGTCACCAGGACAGTGAAGAGGTTGGA,3.66,2.28,-0.245,1.56,-0.77,3.81,3.74,3.66,0.712,2.68,3.94,4.43,–,-1.08,1.48,-0.379,2.36,0.327,4.16,1.35
ATATGTACGTTAGGGTCATTCAGAAAGTAGGGAA,4.38,3.61,0.485,3.96,1.15,4.77,2.68,2.97,1.27,2.07,0.518,2.04,–,1.66,2.39,1.32,4.93,1.08,3.1,4.47
CGTACTAGGTCACCAGGACAGTGAAGAGGTTGGA,3.85,2.7,0.154,2.01,-0.0806,4.67,7.91,6.32,3.8,5.83,7.9,8.08,–,4.96,3.11,0.369,2.86,0.557,4.19,1.53
CGAACTAGGTCAAAGGACAGTGACAGGCGACGTA,4.22,2.82,0.19,1.88,-0.493,5.56,10.5,8.72,8.9,9.48,8.32,8.4,–,1.51,1.78,0.0588,2.47,0.339,4.01,1.3
ATATGTAGGGTAGGGTCATTCAGAAAGTAGGGAA,4.09,4.09,2.32,5.19,4.59,5.28,7.32,5.53,3.19,4.91,6.28,5.96,–,4.11,2.93,2.67,4.44,2.33,3.21,4.39
CGAACTAAGTCACCAGGACAGTGAAGAGGTTGGA,-0.00843,-0.109,-0.233,-0.378,-0.234,0.219,0.494,0.0365,0.0312,-0.255,2.13,1.61,–,-0.0362,0.131,0.203,0.00404,-0.12,0.526,-0.257
CGAACTAGGTCACCAGGACAGTGAAGAGGTTGGA,3.86,2.39,-0.071,1.65,-0.543,5.04,8.82,7,4.54,6.65,8.47,8.79,–,4.55,2.24,0.0754,2.76,0.232,4.14,1.37
CGAACTAGGTCACCAGGACATTGAAGAGGTTGGA,4.15,2.68,0.557,1.82,-0.284,5.35,8.44,7.05,4.88,6.35,7.89,8.55,–,0.336,1.53,0.175,2.53,0.511,4.21,1.66
ATATGTAGGTTAGGGTCAATCAGAAAGTAGGGAA,4.67,3.66,0.491,3.9,1.23,5.48,7.67,6.41,3.89,5.93,6.1,6.62,–,1.96,2.82,1.38,4.43,1.88,3.59,3.61
CGAACTAGGTCAAACGACAGTGAAAGGCGACGTA,4.81,2.87,0.0143,2.12,0.102,5.14,8.27,6.9,5.2,7.3,8.02,8.26,–,0.569,1.9,-0.315,2.13,0.265,3.7,1.19
CGAACTGGGTCACCAGGACAGTGAAGAGGTTGGA,3.32,1.63,-0.247,1.24,-0.906,4.99,8.62,6.73,4.52,6.31,7.66,8.73,–,1.6,1.47,-0.358,2.52,-0.049,3.73,1.55
